The values below come from PubChem BioAssay AID493170 (National Center for Advancing Translational Sciences (NCATS), 2011).

Inconclusive results are not listed. A number with no mark means an inactive call. The source made the active and inactive calls. Calls come from the whole dose curve; as a rule, active = well fitted inhibition curve with a large enough effect; inconclusive = small, poorly fitted or top-dose-only effect, or effect the other way; inactive = flat fitted curve, though single readings scatter.
% is set by controls: 0 for no effect and ±100 for the full control effect; potency is the fitted concentration of half-maximal effect.

For the test, the target named is Ubiquitin carboxyl-terminal hydrolase 2 (Homo sapiens) (UniProt O75604). Description: Ub-rhodamine 110 based assay for inhibitors Ubiquitin-specific Protease USP2a. Note: nearly all actives have a fitted effect of over 50% in size. The conditions noted are these: USP2a Ub-rhodamine110 cleavage, fluorescence; series mostly up to 38.3 µM; activity change, negative = inhibition: at the top concentration. An outline of the steps: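 Kinetic fluorescence (485/531 nm) read each minute over 7 min after adding Ub-Rhod110 (150 nM final) to USP2a (5 nM final). The enzyme had 30 min RT exposure to compounds beforehand in Tris pH 8.0 buffer with CaCl2, CHAPS and beta-ME.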
Sequence of Ubiquitin carboxyl-terminal hydrolase 2 (Homo sapiens) (O75604 whole entry, looked up): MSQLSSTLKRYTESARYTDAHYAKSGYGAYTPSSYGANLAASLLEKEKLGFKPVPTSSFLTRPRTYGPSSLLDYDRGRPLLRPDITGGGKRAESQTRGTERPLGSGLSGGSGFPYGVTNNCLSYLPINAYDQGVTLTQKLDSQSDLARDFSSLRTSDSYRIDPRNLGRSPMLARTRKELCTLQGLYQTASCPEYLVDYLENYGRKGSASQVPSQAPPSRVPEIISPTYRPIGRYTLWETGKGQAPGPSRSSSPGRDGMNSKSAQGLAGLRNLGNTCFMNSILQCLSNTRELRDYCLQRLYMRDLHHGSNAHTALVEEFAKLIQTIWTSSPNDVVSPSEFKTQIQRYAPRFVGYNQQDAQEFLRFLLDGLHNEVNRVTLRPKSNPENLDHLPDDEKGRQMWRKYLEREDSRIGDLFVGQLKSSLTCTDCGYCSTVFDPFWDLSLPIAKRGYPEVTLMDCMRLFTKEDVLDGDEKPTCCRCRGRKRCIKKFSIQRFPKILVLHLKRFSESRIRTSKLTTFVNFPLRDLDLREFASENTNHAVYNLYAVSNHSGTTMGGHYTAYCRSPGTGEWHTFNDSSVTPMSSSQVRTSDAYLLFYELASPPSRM
In the case of `CC1CCN(CC(O)COc2cccc(F)c2)CC1` (centres undefined), the “activity change, negative = inhibition” value is -2.9%.

With `COc1ccc(/C=N/NC(=O)c2nn(-c3ccccc3)c(=O)c3c(N)scc23)cc1`, the Potency is 10 µM (active).

In the case of `CC(C)(C)C1C=C(Sc2ccccc2)C(=O)O1` (centres undefined), the “activity change, negative = inhibition” value was -0.787%.

Regarding `C=CC[C@H](CC(=O)OC(C)(C)C)C(=O)OC[C@@H]1CCCN1C(=O)[C@H](CC=C)CC(=O)N[C@H](CO)Cc1ccccc1`, the “activity change, negative = inhibition” value is 0.806%.

In the case of `CCC(C(=O)NCc1ccccc1OC)n1nc(C)n2c(cc3occc32)c1=O` (centres undefined), the “activity change, negative = inhibition” value is -4.2%.

Take `CCCc1nc(SCC(N)=O)[nH]c(=O)c1CC`: the “activity change, negative = inhibition” value was 0.11%.

For `COc1ccc(-n2c(O)c(/C=N/n3cnnc3)c3ccccc3c2=O)cc1`, the “activity change, negative = inhibition” value is -3.98%.

For the compound `O=C(O)CC(C(=O)O)N1C(=O)/C(=C/C=C/c2ccco2)SC1=S` (centres undefined), the “activity change, negative = inhibition” value was -23.9%.

For `CCOc1ccc(NC(=O)c2ccc(NC(=O)COC(=O)c3ccc(NC(=O)CC#N)cc3)cc2)cc1`, the Potency was 3.98 µM (active).

Consider `CC1=NN(c2ccc(C(=O)O)cc2)C(=O)/C1=C\c1ccc(OC(=O)c2cccs2)cc1`, for which the “activity change, negative = inhibition” value was -21.7%.

Consider `CCn1cc(C(=O)N2CCOCC2)c(=O)c2cc(S(=O)(=O)N(C)C)ccc21`, for which the “activity change, negative = inhibition” value is 3.51%.

`Nc1cc(N)nc(SCC(=O)N2CCCCC2)n1`: the “activity change, negative = inhibition” value was -5.91%.

Regarding `O=C(Nc1ccccc1)c1cc(Cl)nc2ccccc12`, the “activity change, negative = inhibition” value was -4.81%.

`Cc1nc2ccccc2c2oc(C(=O)NCCN3CCN(C)CC3)cc12`: the “activity change, negative = inhibition” value is -12.3%.

In the case of `Cc1ccc(S(=O)(=O)Nc2ccccc2-c2ccccc2NS(=O)(=O)c2ccc(C)cc2)cc1`, the Potency was 8.91 µM (active).

As for `O=C(COc1ccccc1)NCCSc1ccccc1`, the “activity change, negative = inhibition” value is 4.88%.

In the case of `CCOc1ccccc1C(=O)NC1CC2CCCC(C1)N2C1CC1` (centres undefined), the “activity change, negative = inhibition” value was 4.05%.

As to `N#CC(c1ccccc1)c1ccc(C(=O)c2ccc(F)cc2)cc1` (centres undefined), the “activity change, negative = inhibition” value is -14.7%.

Consider `FC(F)Sc1ccc(NC(=S)NC2CCCCC2)cc1`, for which the “activity change, negative = inhibition” value was -3%.

Consider `C=C(C)COc1ccc(-c2[nH]ncc2Oc2ccccc2OCC)c(O)c1`, for which the “activity change, negative = inhibition” value is -15%.

With `Cc1ccc(C(=O)O/N=C/c2c(C(F)(F)F)nn(C)c2Sc2ccc(Cl)cc2)cc1`, the “activity change, negative = inhibition” value is 6.42%.

As to `Cc1nc(N(C)C)c2sc(=S)n(C)c2n1`, the “activity change, negative = inhibition” value was -1.3%.

Turning to `Cc1noc(/C=C/c2ccco2)c1S(=O)(=O)N1CCC(C(=O)N(C)Cc2ccccc2)CC1`, the Potency was 10 µM (active).

`COc1ccc(NC(=S)NC(=O)/C=C/c2ccco2)cc1`: the “activity change, negative = inhibition” value is -1.65%.

`Cn1c(C(=O)NCCCN2CCN(c3ccccc3F)CC2)cc2c(=O)n(C)c3ccccc3c21`: the “activity change, negative = inhibition” value was -27.2%.

With `Cc1ccc(-c2c(C)n([O-])c3c([n+]2=O)CCC3)o1`, the “activity change, negative = inhibition” value was -2.02%.

Take `COc1ccc(NC(=O)c2cc(-c3ccco3)nc3ccccc23)cc1S(=O)(=O)N1CCOCC1`: the Potency is 4.47 µM (active).

On to `CC(C)CCn1c(CN2CCN(C(=O)c3ccco3)CC2)nc2c1c(=O)n(C)c(=O)n2C`, for which the “activity change, negative = inhibition” value was 24.1%.

Regarding `COc1cc(OC)cc(-c2c(C#Cc3ccsc3)c3cc(-c4ccc(OC)c(F)c4)ccc3n2C)c1`, the “activity change, negative = inhibition” value is -6.24%.

Regarding `CC(=O)c1cccc(NC(=O)C(C)OC(=O)c2cc(=O)[nH]c3ccccc23)c1` (centres undefined), the “activity change, negative = inhibition” value was -17%.

Turning to `COC(=O)CCC(=O)Nc1sc2c(c1C#N)CCCC2`, the “activity change, negative = inhibition” value was -9.38%.

For the compound `COc1ccc(/C=C\C(=O)O[C@@H]2C(O)C(O[C@@H]3OC(C)[C@H](O[C@@H]4OCC(O[C@H]5O[C@H](CO)[C@@H](O)C(O)C5O)C(O)C4O)C(O)C3O)[C@H](OC(=O)[C@]34CCC(C)(C)C[C@@H]3C3=CCC5[C@@]6(C)CC(O)C(O[C@@H]7OC(CO)C(O)[C@H](O)[C@H]7O)[C@@](C)(C(=O)O)C6CC[C@@]5(C)[C@]3(CO)CC4)O[C@H]2C)cc1` (some centres undefined), the “activity change, negative = inhibition” value was -12.9%.

Regarding `Cn1ccc(=Nc2ccc(NC(=O)c3ccc(N=c4ccn(C)c5ccc([N+](=O)[O-])cc45)cc3)cc2)cc1`, the “activity change, negative = inhibition” value is 0.599%.

`Cc1cc(C(=O)NCc2ccco2)on1`: the “activity change, negative = inhibition” value is -27.9%.

`COc1cc2c(C(=O)N3CCN(c4cccc(Cl)c4)CC3)cn(CC(C)C)c(=O)c2cc1OC`: the “activity change, negative = inhibition” value is 2.04%.

For `O=C(N/N=C/c1ccc(F)cc1)c1cc(-c2ccco2)nc2ccccc12`, the Potency is 2 µM (active).

For the compound `O=C(/C=C1\NC2(CCCC2)Cc2ccccc21)C(=O)N/N=C/c1ccc(O)c(O)c1`, the Potency is 7.94 µM (active).

Regarding `CSc1ncccc1C(=O)OCC(=O)N1CCOCC1`, the “activity change, negative = inhibition” value was 17.7%.

Take `O=C(NC1CCCC1)C1C2C=CC(C2)C1C(=O)N1CCOCC1` (centres undefined): the “activity change, negative = inhibition” value was 2.69%.
